Assay [1] is described as follows: qHTS RealTime-Glo MT Cell Viability Assay in HepG2 cells - 8 hour (AID 1224873). Note: nearly all actives have a fitted effect of over 55% in size. The method in brief:
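HepG2 cells mixed with RealTime-Glo MT reagents (NanoLuc plus cell-permeant prosubstrate) were seeded at 600 cells/well, incubated 5 h at 37 C/5% CO2, then pinned with compounds in DMSO; nonlytic luminescence tracked viability during 40 h treatment.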
On the technique in general: qHTS replaces the single test concentration by a dilution series.

A short description of assay [2]: qHTS RealTime-Glo MT Cell Viability Assay in HEK293 cells - 40 hour (AID 1224874). Note: nearly all actives have a fitted effect of over 50% in size. Note: potency is the fitted concentration of half-maximal effect. The settings on record: RealTime-Glo luminescence; max response: active compounds read low. The method in brief: (§1)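 600 HEK293 cells per well, dispensed already mixed with RealTime-Glo MT reagents. Compound dosing came 5 h later. The same wells were read for luminescence at 0, 8, 16, 24, 32 and 40 h of exposure at 37 C.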

A short description of assay [3]: A CellTox Green Cytotoxicity Assay to monitor cytotoxicity in HepG2 cells - 16 hour (AID 1224876). Note: nearly all actives have a fitted effect of over 45% in size. Note: potency is the fitted concentration of half-maximal effect. The method in brief:
(§2)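 First, HepG2 cells (600/well) mixed with reagent were plated; second, after 5 h at 37 C they received compounds via pintool; third, fluorescence was measured at 0 h through 40 h at 8 h intervals.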

The nature of assay [4]: qHTS RealTime-Glo MT Cell Viability Assay in HepG2 cells - 32 hour (AID 1224877). Note: nearly all actives have a fitted effect of over 55% in size. The method in brief: (§3)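 HepG2 cells were seeded at 600 cells/well together with NanoLuc luciferase and a cell-permeant prosubstrate, preincubated 5 h at 37 C/5% CO2, then pin-dosed with compounds in DMSO. Nonlytic luminescence from viable cells was read at each time point.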
The nature of assay [5]: A CellTox Green Cytotoxicity Assay to monitor cytotoxicity in HepG2 cells - 24 hour (AID 1224878). Note: nearly all actives have a fitted effect of over 45% in size. Note: potency is the fitted concentration of half-maximal effect. The method in brief:
as §2

The nature of assay [6]: A CellTox Green Cytotoxicity Assay to monitor cytotoxicity in HepG2 cells - 40 hour (AID 1224879). Note: nearly all actives have a fitted effect of over 40% in size. Note: potency is the fitted concentration of half-maximal effect. The method in brief: as §2
Assay [7] can be described thus: qHTS RealTime-Glo MT Cell Viability Assay in HEK293 cells - 0 hour (AID 1224880). Note: nearly all actives have a fitted effect of over 45% in size. Note: potency is the fitted concentration of half-maximal effect. The method in brief:
as §1

Assay [8] is described as follows: A CellTox Green Cytotoxicity Assay to monitor cytotoxicity in HEK293 cells - 32 hour (AID 1224881). Note: nearly all actives have a fitted effect of over 40% in size. Note: potency is the fitted concentration of half-maximal effect. An outline of the steps: (§4)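 Dead-cell fluorescence measured kinetically: asymmetric cyanine dye, HEK293, 600 cells/well, 5 h settle, 23 nL cpd/DMSO, 37 C, reads 0–40 h every 8 h.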
Assay [9] can be described thus: A CellTox Green Cytotoxicity Assay to monitor cytotoxicity in HepG2 cells - 0 hour (AID 1224882). Note: nearly all actives have a fitted effect of over 35% in size. An outline of the steps:
as §2

Assay [10] in a line: A CellTox Green Cytotoxicity Assay to monitor cytotoxicity in HepG2 cells - 32 hour (AID 1224883). Note: nearly all actives have a fitted effect of over 50% in size. Note: potency is the fitted concentration of half-maximal effect. The method in brief: as §2
Assay [11] can be described thus: A CellTox Green Cytotoxicity Assay to monitor cytotoxicity in HEK293 cells - 8 hour (AID 1224884). Note: nearly all actives have a fitted effect of over 35% in size. Note: potency is the fitted concentration of half-maximal effect. An outline of the steps: as §4
Assay [12] is described as follows: qHTS RealTime-Glo MT Cell Viability Assay in HepG2 cells - 16 hour (AID 1224885). Note: nearly all actives have a fitted effect of over 50% in size. An outline of the steps:
as §3

Assay [13] can be described thus: qHTS RealTime-Glo MT Cell Viability Assay in HEK293 cells - 24 hour (AID 1224886). Note: nearly all actives have a fitted effect of over 50% in size. Note: potency is the fitted concentration of half-maximal effect. An outline of the steps:
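HEK293 cells were seeded at 600 cells/well together with NanoLuc luciferase and cell-permeant prosubstrate, preincubated 5 h at 37 C/5% CO2, then given compound in DMSO by pintool. Luminescence from viable-cell prosubstrate reduction was read repeatedly over 40 h.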

A short description of assay [14]: qHTS RealTime-Glo MT Cell Viability Assay in HepG2 cells - 0 hour (AID 1224889). Note: nearly all actives have a fitted effect of over 50% in size. The method in brief:
as §3

Assay [15] in a line: qHTS assay to identify small molecule antagonists of the estrogen receptor alpha (ER-alpha) signaling pathway using the BG1 cell line in the presence of 0.1 nM 17-beta-estradiol - cell viability counter screen (AID 1259241). Note: nearly all actives have a fitted effect of over 40% in size. An outline of the steps: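 CellTiter-Fluor read (30 min, 37C) on ER-alpha/ERE-luc VM7Luc4E2 cells; 22 hr compound treatment; agonist 0.1 nM E2 final; same-well multiplex.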

The nature of assay [16]: A CellTox Green Cytotoxicity Assay to monitor cytotoxicity in HEK293 cells - 24 hour (AID 1224875). Note: nearly all actives have a fitted effect of over 45% in size. Note: potency is the fitted concentration of half-maximal effect. The method in brief: as §4
Assay [17] is described as follows: A CellTox Green Cytotoxicity Assay to monitor cytotoxicity in HEK293 cells - 16 hour (AID 1224888). Note: nearly all actives have a fitted effect of over 35% in size. Note: potency is the fitted concentration of half-maximal effect. The method in brief:
as §4

Assay [18] is described as follows: A CellTox Green Cytotoxicity Assay to monitor cytotoxicity in HepG2 cells - 8 hour (AID 1224890). Note: nearly all actives have a fitted effect of over 45% in size. An outline of the steps: as §2
Assay [19] can be described thus: qHTS RealTime-Glo MT Cell Viability Assay in HEK293 cells - 8 hour (AID 1224887). Note: nearly all actives have a fitted effect of over 50% in size. Note: potency is the fitted concentration of half-maximal effect. The method in brief: as §1

SMILES strings stand for the structures. Inconclusive results are not listed. The source made the active and inactive calls. Calls come from the whole dose curve; as a rule, active = well fitted curve in the direction sought with a large enough effect in the repeat runs; inconclusive = weak or mixed curves; inactive = no such curve, though single readings can be large; an effect the other way counts as inactive or inconclusive.

The values below come from PubChem BioAssay (Tox21).
% is set by controls: 0 for no effect and ±100 for the full control effect.

As for `Brc1ccccc1-c1ccccc1`, the Potency result in assay [1], in [4], in [7], in [9], in assay [11] and in [12] was “inactive” throughout. Besides, the Potency result in [13], in assay [14] and in [15] was “inactive” each time. The max response in [2] was -2.43% (inactive). Also, the Potency in [3] is 41.3 µM (active); in assay [5], 46.3 µM (active); in [6] it was 1.84 µM (active); in [8], 20.7 µM (active); in [10], 46.3 µM (active).
With `C[C@@H]1CC[C@H]2C(C)(C)[C@H]3C[C@@]12CC[C@@]3(C)O`, the Potency result in assay [1], in assay [4], in assay [7], in assay [9], in assay [12] and in assay [14] was “inactive” each time. In addition, the Potency result in assay [18] and in assay [15] was “inactive” in each case. The max response in assay [2] is -18.5% (inactive). Also, the Potency in [16] was 38.8 µM (active); in [5], 48.9 µM (active); in assay [6] it was 54.9 µM (active); in [8] it was 38.8 µM (active); in assay [10], 54.9 µM (active); in assay [11], 43.6 µM (active). In assay [17], the Potency was 43.6 µM (active).
On to `Cc1ccc(CCn2c3c(c4cc(Cl)ccc42)CN(C)CC3)cn1`, for which the Potency entry in assay [1], in assay [16], in [4], in assay [8], in assay [9] and in assay [11] was “inactive” throughout. Also, the Potency entry in [12], in assay [17] and in assay [15] was “inactive” in each case. For the same molecule, the values for the Potency in [2], in assay [7] and in assay [13] were 21.3 µM (active), 16.9 µM (active) and 9.52 µM (active), respectively.
Consider `CCCCCCCC/C=C\CCCCCCCC(=O)OCCOC(=O)CCCCCCC/C=C\CCCCCCCC`, for which the Potency result in assay [1], in assay [16], in assay [3], in assay [4], in [5] and in assay [6] was “inactive” each time. Further, the Potency result in [9], in [10], in assay [11], in [12], in [13] and in assay [18] was “inactive” in each case. Besides, the Potency entry in [15] was “inactive”. Also, in assay [2], the max response was -19.3% (inactive). In addition, the Potency in assay [19] is 20.2 µM (active).
Regarding `CC(C)C(=O)OCc1ccccc1`, the Potency entry in [1], in assay [4], in assay [9], in [12], in assay [14] and in assay [15] was “inactive” in each case. Further, the max response in assay [2] was 18.1% (inactive).
Turning to `CO[Si](CCCNCCNCCN)(OC)OC`, the Potency result in assay [1], in [16], in [4], in assay [5], in assay [6] and in assay [7] was “inactive” in each case. In addition, the Potency entry in [8], in assay [9], in assay [10], in assay [11], in [12] and in assay [13] was “inactive” throughout. Moreover, the Potency entry in assay [19], in [17], in assay [14], in assay [18] and in assay [15] was “inactive” each time. Moreover, in assay [2], the max response was 4.89% (inactive).
Turning to `CCCCOC(=O)C(C)CC` (stereo not given), the Potency entry in assay [1], in assay [16], in [3], in assay [4], in [5] and in assay [6] was “inactive” each time. Further, the Potency entry in assay [7], in assay [10], in [11], in assay [12], in assay [19] and in assay [17] was “inactive” in each case. Also, the Potency entry in assay [14] and in assay [18] was “inactive” each time. In addition, the max response in assay [2] is 1.36% (inactive).
On to `Cc1cn[nH]c1`, for which the Potency entry in [1], in assay [3], in assay [4], in assay [5], in [6] and in assay [7] was “inactive” each time. Besides, the Potency result in assay [8], in [10], in assay [11], in assay [12], in assay [13] and in assay [19] was “inactive” throughout. The Potency entry in assay [17], in assay [14] and in assay [15] was “inactive” in each case. For the same molecule, the max response in assay [2] was 7.93% (inactive).
`CC(C)N=C(N)/N=C(\N)Nc1ccc(Cl)cc1`: the Potency entry in [1], in [16], in [4], in [7], in assay [9] and in assay [11] was “inactive” each time. Also, the Potency result in [12], in assay [17], in assay [14] and in [18] was “inactive” each time. Besides, the Potency in [2] was 26.8 µM (active); in [5], 26.8 µM (active); in [6], 26.8 µM (active); in [10], 26.8 µM (active); in assay [13], 23.9 µM (active).
On to `CCCCCCCCC(C)=O`, for which the Potency result in assay [1], in [3], in assay [4], in [5], in [6] and in [7] was “inactive” each time. The Potency result in assay [8], in [10], in assay [11], in assay [12], in assay [13] and in assay [19] was “inactive” throughout. For the same molecule, the Potency result in assay [17], in [14] and in [18] was “inactive” each time. Besides, the max response in assay [2] is 9.37% (inactive).
